Values joined by “and” are separate entries in the source; they are usually repeats but may differ in a detail not shown here. Equal entries are not always repeated. For part of these data: Measured potencies and affinities stand elsewhere.
What was measured:
Set-up in all cases: scale not given: direction of the effect not stated beside the values
[1] = biological target: Protein translocase subunit SecA (Escherichia coli (strain K12)) (UniProt P10408); assay: Assay to Identify E. coli SecA ATPase Inhibitors; type: functional; conditions: 30 µM
Protein translocase subunit SecA (Escherichia coli (strain K12)), sequence (P10408 whole entry): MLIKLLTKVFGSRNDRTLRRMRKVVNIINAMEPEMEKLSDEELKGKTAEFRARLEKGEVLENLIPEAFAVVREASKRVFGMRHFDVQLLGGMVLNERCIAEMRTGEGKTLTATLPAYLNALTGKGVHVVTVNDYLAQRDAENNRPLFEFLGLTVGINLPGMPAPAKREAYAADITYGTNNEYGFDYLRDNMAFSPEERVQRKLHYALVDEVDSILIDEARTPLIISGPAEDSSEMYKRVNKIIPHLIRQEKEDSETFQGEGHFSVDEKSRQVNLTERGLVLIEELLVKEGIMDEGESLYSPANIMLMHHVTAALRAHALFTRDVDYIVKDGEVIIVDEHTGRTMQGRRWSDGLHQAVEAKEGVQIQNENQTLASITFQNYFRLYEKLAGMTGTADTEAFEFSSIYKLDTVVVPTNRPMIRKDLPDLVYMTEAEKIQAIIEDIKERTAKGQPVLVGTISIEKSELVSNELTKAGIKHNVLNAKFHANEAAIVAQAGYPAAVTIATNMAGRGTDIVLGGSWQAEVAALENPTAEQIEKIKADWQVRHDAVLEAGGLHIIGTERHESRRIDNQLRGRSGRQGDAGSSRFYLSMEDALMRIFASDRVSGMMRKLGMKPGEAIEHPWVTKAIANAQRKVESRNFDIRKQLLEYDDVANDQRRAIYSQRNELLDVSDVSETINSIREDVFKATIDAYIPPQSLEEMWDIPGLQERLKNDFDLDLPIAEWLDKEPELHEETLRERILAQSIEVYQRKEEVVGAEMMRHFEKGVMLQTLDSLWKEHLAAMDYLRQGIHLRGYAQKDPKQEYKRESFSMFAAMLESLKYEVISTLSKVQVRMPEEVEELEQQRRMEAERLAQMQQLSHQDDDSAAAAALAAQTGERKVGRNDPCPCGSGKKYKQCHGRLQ

[2] = biological target: T1, Ubiquitin-activating enzyme e1, putative (Leishmania donovani (strain BPK282A1)) (UniProt E9BSI1); assay: Leishmania donovani Ubiquitin Activating Enzyme (LdE1); type: functional; conditions: 30 µM
T1 sequence (whole entry): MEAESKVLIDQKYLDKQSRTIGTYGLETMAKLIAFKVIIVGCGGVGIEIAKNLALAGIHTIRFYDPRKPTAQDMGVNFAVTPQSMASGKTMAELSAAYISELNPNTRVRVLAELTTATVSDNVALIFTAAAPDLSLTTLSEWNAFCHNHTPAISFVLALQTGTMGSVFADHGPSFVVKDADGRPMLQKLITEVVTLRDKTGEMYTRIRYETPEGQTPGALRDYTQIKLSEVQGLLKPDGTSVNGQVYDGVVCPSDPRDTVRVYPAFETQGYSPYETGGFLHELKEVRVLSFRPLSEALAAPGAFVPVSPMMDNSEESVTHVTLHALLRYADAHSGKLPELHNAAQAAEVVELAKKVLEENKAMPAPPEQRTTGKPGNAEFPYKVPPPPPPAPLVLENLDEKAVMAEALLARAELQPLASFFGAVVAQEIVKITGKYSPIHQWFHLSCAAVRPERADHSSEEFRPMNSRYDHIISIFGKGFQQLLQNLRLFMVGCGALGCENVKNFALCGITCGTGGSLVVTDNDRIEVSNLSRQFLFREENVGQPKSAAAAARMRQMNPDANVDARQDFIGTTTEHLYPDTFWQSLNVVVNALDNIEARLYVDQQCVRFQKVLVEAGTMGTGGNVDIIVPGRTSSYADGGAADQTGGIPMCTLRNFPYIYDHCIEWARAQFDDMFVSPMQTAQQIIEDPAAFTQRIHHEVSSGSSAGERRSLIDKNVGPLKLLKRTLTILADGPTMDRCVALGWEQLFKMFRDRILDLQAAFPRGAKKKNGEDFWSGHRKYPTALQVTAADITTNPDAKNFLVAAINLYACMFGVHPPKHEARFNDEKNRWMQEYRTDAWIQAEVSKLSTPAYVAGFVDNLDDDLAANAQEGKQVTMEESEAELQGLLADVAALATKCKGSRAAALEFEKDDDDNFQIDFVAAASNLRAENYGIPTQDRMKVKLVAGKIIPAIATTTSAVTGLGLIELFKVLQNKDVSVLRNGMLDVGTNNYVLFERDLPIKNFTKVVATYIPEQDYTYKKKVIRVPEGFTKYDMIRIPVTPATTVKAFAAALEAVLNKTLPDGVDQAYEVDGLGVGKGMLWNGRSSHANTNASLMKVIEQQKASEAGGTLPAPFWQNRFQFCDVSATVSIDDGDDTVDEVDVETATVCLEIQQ

[3] = biological target: AMP-activated protein kinase, AMPK (Homo sapiens) (UniProt P54646+O43741+P54619+Q9UGJ0+Q9Y478+Q13131+Q9UGI9); assay: AMP-dependent Kinase enzyme assay. An in vitro enzyme assay that detects ADP turnover that is directly proportional to AMPK activity. This uses naive AMPK that is activated during the assay with MK-8722; type: functional; conditions: 30 µM
[4] = biological target: Sialic acid-binding Ig-like lectin 9 (Homo sapiens) (UniProt Q9Y336); assay: Hs-Siglec9 ALPHAscreen SOP 20170721; conditions: 10 µM
Sialic acid-binding Ig-like lectin 9 (Homo sapiens), sequence (Q9Y336 whole entry): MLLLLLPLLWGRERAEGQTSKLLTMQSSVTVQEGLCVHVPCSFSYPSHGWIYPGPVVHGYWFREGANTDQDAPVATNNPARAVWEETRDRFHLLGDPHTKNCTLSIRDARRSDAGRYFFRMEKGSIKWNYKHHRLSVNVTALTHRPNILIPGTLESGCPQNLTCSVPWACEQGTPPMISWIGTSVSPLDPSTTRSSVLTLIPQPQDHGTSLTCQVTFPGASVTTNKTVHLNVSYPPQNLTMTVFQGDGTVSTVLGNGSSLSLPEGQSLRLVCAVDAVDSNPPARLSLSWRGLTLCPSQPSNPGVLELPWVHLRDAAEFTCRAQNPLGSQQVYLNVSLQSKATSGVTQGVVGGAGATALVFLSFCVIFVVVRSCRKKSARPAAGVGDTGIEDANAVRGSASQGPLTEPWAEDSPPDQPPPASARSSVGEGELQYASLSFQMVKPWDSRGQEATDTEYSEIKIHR

Trypanosoma cruzi = assay: Trypanosoma cruzi phosphomannomutase and mannose-1-phosphate guanylyltransferase assay; type: functional; conditions: 10 µM
[5] = biological target: T2, Arginase-2, mitochondrial (Homo sapiens) (UniProt P78540); assay: in vitro enzyme assay to detect the production of urea directly proportional to the activity of Arginase II; type: functional; note: in the data most compounds retested in dose-response had high values
T2 sequence (whole entry): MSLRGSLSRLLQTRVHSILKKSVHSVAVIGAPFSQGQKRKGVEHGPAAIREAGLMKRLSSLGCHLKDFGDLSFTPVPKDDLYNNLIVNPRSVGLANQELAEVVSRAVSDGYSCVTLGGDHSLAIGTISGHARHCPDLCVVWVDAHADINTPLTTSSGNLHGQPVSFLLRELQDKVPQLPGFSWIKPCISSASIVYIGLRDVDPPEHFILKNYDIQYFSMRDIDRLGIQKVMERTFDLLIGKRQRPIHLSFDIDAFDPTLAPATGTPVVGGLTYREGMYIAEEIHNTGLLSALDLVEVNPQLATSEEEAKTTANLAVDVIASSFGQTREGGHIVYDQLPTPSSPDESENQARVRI

[6] = biological target: T3, Proteasome subunit beta (Trypanosoma cruzi) (UniProt O96673); assay: Trypanosoma cruzi proteasome chymotrypsin-like activity (TcProtChymo) assay.; note: in the data most compounds retested in dose-response had high values; type: functional; conditions: 9.37 µM
T3 sequence (whole entry): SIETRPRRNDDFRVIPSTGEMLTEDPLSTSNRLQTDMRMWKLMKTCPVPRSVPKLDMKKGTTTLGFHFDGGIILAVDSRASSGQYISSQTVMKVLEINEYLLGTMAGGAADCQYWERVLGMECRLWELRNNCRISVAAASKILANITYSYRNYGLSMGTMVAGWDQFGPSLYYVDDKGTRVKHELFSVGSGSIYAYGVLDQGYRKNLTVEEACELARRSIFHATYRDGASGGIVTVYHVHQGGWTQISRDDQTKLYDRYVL

Homo sapiens = species: Homo sapiens; assay: To identify inhibition of the IFN signalling (Jak-Stat) pathway via expression of an eGFP reporter gene under the control of an IFN-stimulated response element (ISRE) containing MxA promoter.; type: functional; conditions: 30 µM
[7] = biological target: T4, Tyrosyl-tRNA synthetase, putative (Trypanosoma cruzi (strain CL Brener)) (UniProt Q4DSP6); assay: Trypanosoma cruzi tyrosyl tRNA synthetase (TcYRS) _High Tyrosine SOP; type: functional; conditions: 30 µM; note: in the data most compounds retested in dose-response had high values
T4 sequence (whole entry): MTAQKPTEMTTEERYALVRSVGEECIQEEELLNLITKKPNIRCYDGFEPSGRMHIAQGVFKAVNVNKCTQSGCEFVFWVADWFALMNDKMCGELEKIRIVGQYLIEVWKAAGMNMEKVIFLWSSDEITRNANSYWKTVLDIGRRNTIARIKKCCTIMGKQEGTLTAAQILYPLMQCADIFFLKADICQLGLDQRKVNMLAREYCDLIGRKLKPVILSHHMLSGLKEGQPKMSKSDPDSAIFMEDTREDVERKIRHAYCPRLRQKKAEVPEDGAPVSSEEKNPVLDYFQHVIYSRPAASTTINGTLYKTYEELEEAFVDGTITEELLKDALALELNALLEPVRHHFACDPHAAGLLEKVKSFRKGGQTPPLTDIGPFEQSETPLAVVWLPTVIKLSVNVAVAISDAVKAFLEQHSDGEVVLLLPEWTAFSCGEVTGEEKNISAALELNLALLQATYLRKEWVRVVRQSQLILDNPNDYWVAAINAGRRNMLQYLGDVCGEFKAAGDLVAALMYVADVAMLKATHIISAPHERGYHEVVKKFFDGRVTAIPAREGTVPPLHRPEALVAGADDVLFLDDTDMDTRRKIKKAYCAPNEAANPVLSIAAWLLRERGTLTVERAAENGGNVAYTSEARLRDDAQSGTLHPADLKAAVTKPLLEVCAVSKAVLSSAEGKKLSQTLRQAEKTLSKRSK

[8] = biological target: T4, Tyrosyl-tRNA synthetase, putative (Trypanosoma cruzi (strain CL Brener)); assay: Trypanosoma cruzi tyrosyl tRNA synthetase (TcYRS) SOP; type: functional; conditions: 30 µM
[9] = biological target: Chromo domain-containing protein 1 (Saccharomyces cerevisiae (strain ATCC 204508 / S288c) (Baker's yeast)) (UniProt P32657); assay: ScCHD-1 Enzyme Inhibition Assay; type: functional; conditions: 30 µM; note: in the data most compounds retested in dose-response had high values
Chromo domain-containing protein 1 (Saccharomyces cerevisiae (strain ATCC 204508 / S288c) (Baker's yeast)), sequence (P32657 whole entry, the tested form may be a part): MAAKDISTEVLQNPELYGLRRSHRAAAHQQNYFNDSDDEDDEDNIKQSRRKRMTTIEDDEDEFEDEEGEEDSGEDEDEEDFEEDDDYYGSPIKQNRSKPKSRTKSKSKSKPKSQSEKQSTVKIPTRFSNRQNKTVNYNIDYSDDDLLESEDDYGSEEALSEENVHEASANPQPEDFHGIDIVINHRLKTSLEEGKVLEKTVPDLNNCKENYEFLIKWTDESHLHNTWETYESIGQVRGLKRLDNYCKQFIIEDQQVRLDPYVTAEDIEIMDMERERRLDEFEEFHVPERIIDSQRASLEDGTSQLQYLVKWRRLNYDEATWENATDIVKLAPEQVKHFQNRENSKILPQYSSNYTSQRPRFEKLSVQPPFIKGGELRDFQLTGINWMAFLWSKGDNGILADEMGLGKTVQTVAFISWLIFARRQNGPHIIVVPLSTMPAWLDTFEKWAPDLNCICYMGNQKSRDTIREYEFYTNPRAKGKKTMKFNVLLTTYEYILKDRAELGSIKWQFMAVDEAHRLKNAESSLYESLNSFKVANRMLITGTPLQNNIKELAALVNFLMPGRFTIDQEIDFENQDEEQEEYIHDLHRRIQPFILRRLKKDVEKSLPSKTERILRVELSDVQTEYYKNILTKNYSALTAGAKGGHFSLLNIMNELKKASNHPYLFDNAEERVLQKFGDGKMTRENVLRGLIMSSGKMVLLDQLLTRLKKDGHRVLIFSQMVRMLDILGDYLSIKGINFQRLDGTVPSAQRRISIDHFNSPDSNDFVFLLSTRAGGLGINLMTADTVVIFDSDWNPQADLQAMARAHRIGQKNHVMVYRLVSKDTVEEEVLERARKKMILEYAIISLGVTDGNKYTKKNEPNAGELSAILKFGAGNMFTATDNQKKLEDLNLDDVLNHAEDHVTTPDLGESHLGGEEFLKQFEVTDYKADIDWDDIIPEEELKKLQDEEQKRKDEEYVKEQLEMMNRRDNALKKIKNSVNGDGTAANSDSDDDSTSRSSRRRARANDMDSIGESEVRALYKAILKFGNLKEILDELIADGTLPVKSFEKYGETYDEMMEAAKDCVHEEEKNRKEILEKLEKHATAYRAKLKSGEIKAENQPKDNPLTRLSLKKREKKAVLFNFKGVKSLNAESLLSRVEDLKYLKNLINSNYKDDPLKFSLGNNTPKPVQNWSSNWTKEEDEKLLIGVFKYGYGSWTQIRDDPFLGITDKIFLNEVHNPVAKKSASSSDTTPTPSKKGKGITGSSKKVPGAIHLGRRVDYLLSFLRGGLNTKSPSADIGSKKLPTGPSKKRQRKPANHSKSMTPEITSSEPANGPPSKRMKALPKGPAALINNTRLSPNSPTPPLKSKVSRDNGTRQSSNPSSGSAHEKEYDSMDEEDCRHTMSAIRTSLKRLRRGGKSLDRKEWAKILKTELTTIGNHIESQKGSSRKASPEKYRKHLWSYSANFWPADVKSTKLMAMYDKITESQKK

N/A = assay: Trypanosoma cruzi proteasome luciferase counter-screen; type: functional; conditions: 9.37 µM

SMILES | Percent Effect [1] | Percent Effect [2] | Percent Effect [3] | Percent Effect [4] | Percent Effect (Trypanosoma cruzi) | Percent Effect ([5]; 30 µM) | Percent Effect ([5]; 33.3 µM) | Percent Effect [6] | Percent Effect (Homo sapiens) | Percent Effect [7] | Percent Effect [8] | Percent Effect [9] | Percent Effect (N/A)
CCn1c(Nc2ccccc2OC)nc2c(C)nn(C)c2c1=O | -1.82% | 6.67% | 3.08% | -2.73% | -6.88% | -9.19% | -4.4% | 16.3% | 10.6% | 8.47% | 10.3% | -10.1% | 
Cn1cc(CC2CCN(C(=O)NCCc3cccc(O)c3)C2)cn1 (stereo not given) | -1.93% | 0% | 11.8% | 1.28% | -3.8% | 5.95% | -2.37% | 11% | -12% | 5.32% | 7.79% | -2.6% | 
CCc1nc(CN2CCCN(C(=O)CCc3ccco3)CC2)cs1 | -4.67% | 8.86% | -0.445% | -5.08% | 5.64% |  | -4.95% | 56.6% and 53% and 44.8% | 3.92% | 7.29% | 15.2% | -32.7% | 0.501% and 5.84%
CCOCCCn1c(NC(=O)c2scnc2C)nc2ccccc21 | -9.29% | -5.2% | -17.4% | 23.1% | 11.1% |  | 4.27% | 92.3% and 90% and 93.7% | 68.6% | 7.77% | 21.9% | 72.8% | 69.6% and 70.1%
CN(Cc1ccco1)[C@@H]1CN(Cc2ccco2)[C@@H]2CCCO[C@H]12 | -1.09% | 2.67% | 15.3% | -0.135% | -5.71% | -2.7% | 3.03% | 13.5% | 2.84% | 4.25% | 11.5% | -5.52% | 
CCC(C(=O)NCc1ccncc1)N(c1cccc(C)c1)S(C)(=O)=O (stereo not given) | -2.54% | 2.67% | 0.78% | 9.85% | 5.16% | 10.3% | 9.38% | 7.32% | 18.8% | 2.73% | 13.6% | -7.66% | 
Cc1cc(C(=O)N2CCc3nnc(N)cc3C2)c(C)n1-c1cccnc1 | -9.46% | -46.8% | -58.5% | 7.86% | 0.923% |  | -2.37% | 33.5% and 37.5% and 48.3% | 12.2% | 9.38% | 10.1% | -5.27% | 14.7% and 15.2%
Cc1noc(NC(=O)c2ccc(OC(F)(F)F)cc2)n1 | -1.74% | 18.4% | -0.843% | 1.75% | 2.52% |  | -4.68% | 75.9% and 76.1% and 72% | 75.7% | 15.3% | 28.4% | -3.4% | 32.7% and 35.8%
CN(Cc1ccccn1)C(=O)[C@]12COC[C@H]1CN(Cc1cnn(C)c1)C2 | -1.75% | 2.67% | 0.223% | 6.55% | 1.16% | 5.95% | -52.5% | 3.93% | -7.69% | 2.08% | 7.5% | -8.12% | 
CN(C)C(=O)[C@@H]1CCO[C@@H]2CCN(Cc3ccccc3)C[C@@H]21 | -1.18% | 2.7% | -0.272% | -1.07% | -6.45% | -1.62% | 2.92% | 20.5% | 10% | 7.92% | 8.54% | -0.0601% | 
